LMNA splice mod: modulators of lamin A splicing | HeLa LMNA splicing GFP/RFP minigene ratio, 48 h | Potency, µM (titrated, usually from 46.1 µM), usual class: inhibitors | hit rate 0.01% among 200,000 | AID 1487; active = well fitted inhibition curve with a large enough effect in the signal ratio, with a control signal flat, not every such curve was filed as active; inconclusive = small, poorly fitted or top-dose-only effect, or effect the other way, or a change in a side signal; the % refers to the signal ratio
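S3 HeLa stable clones carrying a lamin A-EGFP splicing minigene plus DsRed2 were seeded at 600 cells/well in Opti-MEM with 2% FBS, pin-dosed and incubated 48 h at 37°C. Acumen cytometry (488 nm) gave the GFP/RFP total-intensity ratio.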
HPGD block: HPGD (human) dehydrogenase inhibition | Potency, µM, actives largely listed as inhibitors | P15428 | hit rate 4.3% among 150,000 | purified HPGD, NADH fluorescence kinetic, PGE2 substrate
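NADH formation kinetics: reaction with 30 uM PGE2 and 1 mM NAD+ (final), 20 nM enzyme, Tris-HCl pH 8 with Tween 20, after 15 min compound preincubation at room temperature. Fluorescence change, last versus first of five reads.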
12-hLO inh: blocks human 12-lipoxygenase activity. P18054. purified 12-hLO, xylenol orange hydroperoxide absorbance. Potency, µM (titrated, usually from 57.1 µM), most hits filed as inhibitors. hit rate 0.12% among 150,000; active = well fitted inhibition curve with a large enough effect; inconclusive = small, poorly fitted or top-dose-only effect; note: nearly all actives have a fitted effect of over 55% in size
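Purified human 12hLO (150 nM), preincubated 15 min with compound, then 40 uM arachidonic acid for 30 min, room temperature, Hepes pH 7.0 with 0.01% Triton X-100. Hydroperoxide detected by ferrous iron/xylenol orange; 573/405 nm absorbance ratio gives reaction progress.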
PNC assembly inh: perinucleolar compartment assembly inhibition; PC3M PTB-GFP, PNC prevalence imaging, 16 h; stronger effect = lower value; activity change (PNC), negative = inhibition, % at 10 µM; hit rate 3.1% among 140,000; AID 2417;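 active = readout at or below -70, meaning at least 70% loss of cells showing the perinucleolar compartment, a nuclear body marking cancer cells; inconclusive = readout between -30 and a set limit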
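PC3M cells stably expressing PTB-GFP, 750–1000 cells/well, treated 16 h at 37 °C with compound (23 nl of library stock), in duplicate. After paraformaldehyde fixation and Hoechst stain, imaged at 20x; PNC prevalence scored by image analysis.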
ALDH1A1 block: ALDH1A1 (human) enzyme inhibition | Purified ALDH1A1, NADH fluorescence, propionaldehyde substrate | Potency, µM (series often up to 75.3 µM), usual class: inhibitors | hit rate 7.3% among 220,000 | P00352
Target sequence (P00352 whole entry, looked up): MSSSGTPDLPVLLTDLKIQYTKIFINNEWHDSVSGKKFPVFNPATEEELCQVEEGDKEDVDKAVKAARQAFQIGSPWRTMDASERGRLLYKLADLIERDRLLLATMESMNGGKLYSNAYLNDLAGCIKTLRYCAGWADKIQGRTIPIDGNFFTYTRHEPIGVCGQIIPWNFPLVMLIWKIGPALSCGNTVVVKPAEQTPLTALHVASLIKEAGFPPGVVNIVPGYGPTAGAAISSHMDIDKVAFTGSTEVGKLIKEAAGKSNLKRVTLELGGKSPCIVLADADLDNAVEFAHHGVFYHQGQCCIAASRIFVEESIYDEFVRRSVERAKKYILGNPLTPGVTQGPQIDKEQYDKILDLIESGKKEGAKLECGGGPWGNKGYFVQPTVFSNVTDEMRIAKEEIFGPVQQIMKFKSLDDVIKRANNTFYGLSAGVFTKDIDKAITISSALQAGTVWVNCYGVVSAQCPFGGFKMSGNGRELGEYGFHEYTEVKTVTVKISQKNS
Hits are given with their value; n = inactive; u = inconclusive; x = not tested or not shown; [ ] = another dose, or the depositor's remark. Rows were chosen to be rich in hits. Some 10% of all compounds tested hit in one or more screens of this group. Unless noted, calls come from the whole dose curve; as a rule, active = well fitted inhibition curve with a large enough effect (not every such curve was filed as active); inconclusive = small, poorly fitted or top-dose-only effect, or another doubt; inactive = no such curve, though single readings can be large or run the other way.

SMILES	LMNA splice mod	HPGD block	12-hLO inh	PNC assembly inh	ALDH1A1 block
CCn1c(SCC(=O)N2CCN(c3cccc(Cl)c3)CC2)nc2ccccc2c1=O	u	n	n	u	28µM
COc1ccc(/C=N/n2c(-c3ccco3)nc3ccccc3c2=O)cc1	n	n	n	-100	n
Cc1cc(/C=C2/NC(=O)N(c3ccccc3)C2=O)c(C)n1C(C)C	u	n	n	n	u
CCc1nc(Nc2ccc3c(c2)OCCO3)c2oc3ccccc3c2n1	u	n	n	n	25µM
CCOc1ccc(N2C(=O)CC(N3CCOCC3)C2=O)cc1 (stereo unspecified)	n	n	n	n	u
CCOc1ccc(NC(=O)N2CCC(CN3CCCCCC3)CC2)cc1	n	x	x	x	x
O=C(NNC(=S)NCc1ccco1)c1ccc(Cl)s1	n	n	n	n	n
COc1ccc(N(C(=O)c2cccc([N+](=O)[O-])c2)S(=O)(=O)c2cccs2)cc1	u	x	x	x	25µM
Cc1cc(C)c2nc3s/c(=C/c4ccc5c(c4)n(C)c(=O)n5C)c(=O)n3c2c1	n	16µM	n	n	18µM
C=CCn1c(SC(C)C(N)=O)nc2sc(CC)cc2c1=O (stereo unspecified)	x	x	x	x	8.9µM
NS(=O)(=O)c1ccc(NC(=S)NC2CCCCCC2)cc1	n	n	n	n	u
O=c1[nH]n(-c2ccc(F)cc2)c2ncccc12	n	18µM	n	n	n
O=C(Nc1cc(F)ccc1F)C1COc2ccccc2C1 (stereo unspecified)	n	x	x	x	x
CCC(=O)N=c1n(C)c2ccccc2n1CCOc1ccccc1	n	n	n	n	5µM
Cc1ccc(S(=O)(=O)Nc2cccc3ncccc23)s1	u	28.2µM	n	u	12.6µM
O=C1[C@H]2[C@H]3[C@H](O)[C@H](O)C/C(=N/OCc4ccccc4)[C@H]3CC[C@@H]2C(=O)N1c1cccc(Oc2ccccc2)c1	x	x	x	x	n[13.5 µM]
CCOC(=O)C1(CCc2ccccc2)CCN(C(=O)C2CCOCC2)CC1	x	x	x	x	n
C=CC(C1=CC(=O)C(OC)=CC1=O)c1ccccc1 (stereo unspecified)	x	u	n	x	22µM
Cc1ccc(C(C)(C)C)cc1	x	n	n	x	n
COCCn1c(=O)[nH]c(=O)c2c1nc(-c1ccc(-c3ccc(Cl)cc3[N+](=O)[O-])o1)n2Cc1ccccc1	u	u	n	u	u
COc1ccc(CNC(=O)CCC2N=C3c4ccccc4N=C(SCc4ccccc4F)N3C2=O)cc1 (stereo unspecified)	n	x	x	x	x
CCOC(=O)/C(=C\c1cn(C)c2ccccc12)[N+](=O)[O-]	u	3.5µM	n	n	6.3µM
Cc1cc(C=C2C(=O)CCCC2=O)c(C)n1-c1ccccc1	n	n	n	n	u
CCOCc1nnc(NC(=O)c2cc(Cl)ccc2OC)s1	n	14.1µM	n	n	u
Oc1ccc(Br)cc1-c1cc(-c2ccccc2)n[nH]1	u	25µM	n	n	n
SMILES	LMNA splice mod	HPGD block	12-hLO inh	PNC assembly inh	ALDH1A1 block
CSc1nnc(NC(=O)c2ccc(C)c(S(=O)(=O)N3CCOCC3)c2)s1	n	20µM	n	u	u
CCOc1ccc(C2=CC(c3cc(Br)ccc3F)n3ncnc3N2)cc1Cl (stereo unspecified)	n	x	x	x	x
CCC(=O)N1CCc2cc(S(=O)(=O)NCCCN3CCN(Cc4ccccc4)CC3)ccc21	n	n	n	n	18µM
CC#CCN(CC#CC)S(=O)(=O)c1ccc(S(=O)(=O)N2CCOCC2)cc1	n	n	n	-105	n
COc1ccc(CNC(=O)c2ccc(NC(=O)N3CCCCc4ccccc43)cc2)c(OC)c1	n	x	x	x	x
O=C(O/N=C(\c1ccccc1)c1ccncc1)c1ccccc1F	n	x	x	x	n
O=C(/C=C/Nc1ccc(F)c(Cl)c1)c1ccco1	n	n	n	u	28µM
CCN(CC)c1ccc(/C=C/c2cc(-c3ccccc3)c3ccccc3n2)cc1	x	x	x	x	11µM
C[C@H]1Cc2c(-c3ccccc3)nc3c(c2CO1)CN(C(=O)c1cccnc1)CC3	u	n	n[11.4 µM]	x	n[13.5 µM]
O=C(NC1CCCC1)C(c1cccnc1)N(C(=O)c1csnn1)C1CC1 (stereo unspecified)	n	n	n	n	n
Cc1ccc(CNC(=O)/C=C/c2ccc(Br)o2)cc1	n	n	n	n	3.5µM
CC(C)[C@H](O)CC[C@@H](C)C1CC[C@H]2C3CC=C4C[C@@H](O)CC[C@]4(C)C3CC[C@]12C (stereo partly specified)	x	x	x	x	n
CC(=O)c1cccc(NC(=S)NC(=O)c2ccccc2Cl)c1	n	20µM	n	n	u
CC(C)CCCC(C)C1CCC2C3CC=C4CC(O)CC[C@@]4(C)C3CC[C@@]12C (stereo partly specified)	n	n	n	x	n
COc1ccc(C(=S)N2CCN(c3cccc(Cl)c3)CC2)c(OC)c1	x	x	x	x	20µM
COc1ccc(CC(=O)NC2CCCc3ccccc32)cc1 (stereo unspecified)	n	x	x	x	u
CCc1nc(SCc2cccnc2)c2c(=O)n(C)c(=O)n(C)c2n1	n	n	n	n	n
O=c1[nH]c(S)c(/C=C2\C=Nc3ccccc32)s1	x	x	x	x	25.1µM
CC1(C)CC(=O)C/C(=N\NC(=O)C2CC2c2ccccc2)C1 (stereo unspecified)	n	x	x	x	31.6µM
COCCn1c(-c2ccccc2)nc2ccccc21	n	u	n	-113	n
CN1CCN(c2ncc3nc(-c4cn(C)c5ccccc45)c(=O)n(Cc4cccs4)c3n2)CC1	u	x	x	x	n
CCOc1cc(/C=C2\CCCC(C(=O)C(F)(F)F)=C2O)ccc1O	n	n	n	u	0.16µM
Cc1ccc(/C=C/C(=O)Nc2ccc([N+](=O)[O-])cc2)o1	n	x	u	n	12µM

Assay outcomes from PubChem BioAssay.
